# Laboratory results published in PubChem BioAssay AID488943 (Broad Institute, 2010).
# Measured potencies and affinities stand elsewhere. Calls of active or inactive are those of the source.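 How the source made its calls: active means compounds with a fitted half-maximal inhibitory dose at or below ten times their top tested dose; inconclusive means flat curve at 30 to 70% inhibition, or poor fit; inactive means the rest.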
# Experiment: C. albicans growth inhibition with fluconazole – CaCi-2 strain, Alamar Blue, dry powder, set 4, dose response (AID 488943)
# Details: C. albicans CaCi-2 (fluconazole-resistant clinical isolate) + fluconazole, 48 h; series mostly up to 6 µM; activity change, negative = inhibition: at the top concentration
row,Compound,"activity change, negative = inhibition"
1,O=C(c1ccc(Cl)cc1)N1CCNCC1,13.3% (inactive)
2,COc1cccnc1N1CCN(C(=O)c2ccc(Cl)cc2)CC1,-19.6% (inactive)
3,CCCC(=O)N1CCN(c2ccnc3cc(Cl)ccc23)CC1,-28.2% (inactive)
4,O=C(c1ccc(Cl)cc1)N1CCN(c2ccncc2)CC1,-18.9% (inactive)
5,O=C(c1ccc(Cl)cc1)N1CCN(c2cccc(C(F)(F)F)n2)CC1,-5.41% (inactive)
6,O=C(C1CC1)N1CCN(c2ccnc3cc(Cl)ccc23)CC1,-28.7% (inactive)
7,COCCC(=O)N1CCN(c2ccnc3cc(Cl)ccc23)CC1,-13.7% (inactive)
8,CC(C)C(=O)N1CCN(c2ccnc3cc(Cl)ccc23)CC1,-14.5% (inactive)
9,O=C(c1ccc(Cl)cc1)N1CCN(c2cc(C(F)(F)F)nc3ccccc23)CC1,10.5% (inactive)
10,Cc1cc(N2CCN(C(=O)c3ccc(Cl)cc3)CC2)c2ccccc2n1,6.08% (inactive)
11,CCCCNC(=O)N1CCN(c2ccnc3cc(Cl)ccc23)CC1,1.3% (inactive)
12,O=S(=O)(c1ccc(Cl)cc1)N1CCN(c2ccnc3cc(Cl)ccc23)CC1,-10.1% (inactive)
13,Cc1cccc(N2CCN(C(=O)c3ccc(Cl)cc3)CC2)n1,-9.45% (inactive)
14,O=C(c1ccc(Cl)cc1)N1CCN(c2ccnc3ccccc23)CC1,-24.1% (inactive)
15,O=C(c1ccc(Cl)cc1)N1CCCN(c2ccnc3cc(Cl)ccc23)CC1,-25.6% (inactive)
16,COc1cccc2c(N3CCN(C(=O)c4ccc(Cl)cc4)CC3)cc(C)nc12,10.9% (inactive)
